Data on 28 molecules can be found in ChEMBL document CHEMBL3988442, “University of Dundee, Small-Polar-MMV Screening Library” (2021).

The structures appear in SMILES notation. Among all 48,000 compounds or so, about 13,000 (27%) showed an effect of 50% or more. The list shows a part of the results.

For this assay, the system named is Wolbachia pipientis. Nature of the assay: Anti-Wolbachia Cell-Based Screen. The format is functional. The arrangement: scale not given: in the data most compounds retested in dose-response had high values. The conditions noted are these: 5 µM.
Turning to `CCN1CC2(CC1=O)CN(C(=O)c1ccco1)CCN(C(=O)N(C)C)C2` (stereo not drawn), the “Percent Effect” value turned out to be -10.83%. Regarding `O=C1CN(Cc2ccc(-c3ccccc3C(=O)O)cc2)CCN1`, the “Percent Effect” value is reported as 3.495%. Consider `CCN(CC)S(=O)(=O)c1ccc2c(c1)N(Cc1cccnc1)C(=O)CS2`, for which the “Percent Effect” value is listed as 103.1%.

Take `CNS(=O)(=O)Cc1ccc(CNC(=O)Nc2cn[nH]c2)cc1`: the “Percent Effect” value turned out to be -4.432%. The value for `CCS(=O)(=O)N1C[C@@H](c2cc(O)nc(C)n2)[C@H](c2ccccc2F)C1` was 95.46%; that for `CCc1cnc(CNc2ccc(C(=O)N3CCCC(C)C3)cc2C)o1` (stereo not drawn) was 0.007999%. The value for `Cc1cnn(CC2CN(Cc3ccc(C(N)=O)cc3)CCO2)c1` (stereo not drawn) was 85.4%; that for `Cc1ccc(F)c2c1CCCN2C(=O)c1cn(CC(=O)N(C)C)nn1` was 122.6%; that for `CCN(Cc1ccc2c(c1)OCCO2)C(=O)NCc1cc[nH]n1` was -1.226%. In the case of `Cn1cc(CNC(=O)c2cc3c(s2)CCCCC3)cn1`, the “Percent Effect” value is reported as -22.89%. In the case of `O=S(=O)(c1ccccc1Cl)N1CCCC(c2ncc[nH]2)C1` (stereo not drawn), the “Percent Effect” value is -0.103%. With `CS(=O)(=O)NC[C@H]1OC[C@H]2CN(CCc3ccccc3)CC[C@H]21.O=C(O)C(F)(F)F`, the “Percent Effect” value is 87.13%. Turning to `CC1=CCN(C(=O)Nc2ccccc2N2CCOC2=O)CC1`, the “Percent Effect” value was 8.909%.

Take `COCCCC1(CO)CCCN(CCc2ccccn2)C1` (stereo not drawn): the “Percent Effect” value was 15.21%. Regarding `CN1CCOC(c2cncc(CCC(N)=O)n2)C1` (stereo not drawn), the “Percent Effect” value is given as 120.9%.

Regarding `CC(c1ccon1)N(C)C(=O)C1CCN(C(=O)C2CC2)CC1` (stereo not drawn), the “Percent Effect” value is on record as 3.184%. Regarding `c1ccc(-c2nc(CN3CCCC(Cn4cncn4)C3)no2)cc1` (stereo not drawn), the “Percent Effect” value is -1.614%. For the molecule `CCc1nsc(N2CCN(CC(=O)Nc3c(C)n[nH]c3C)CC2)n1`, the “Percent Effect” value is on record as -25.55%. The value for `CCS(=O)(=O)N1CC[C@H]2OCC[C@@]2(c2nnc(C)o2)C1` was 3.137%. The value for `CN1C(=O)c2ccc(NC(=O)CSc3ccc4c(c3)CCC4)cc2C1=O` was 8.962%.

As to `Cc1nc(NC2CCN(C(=O)C3CC3)CC2)c2cnn(C)c2n1`, the “Percent Effect” value is listed as 200.9%. Take `CCN(CCN1CCOCC1)C(=O)c1cccnc1`: the “Percent Effect” value stood at -15.37%. `Cn1cc(C(=O)NCc2cn3c(n2)CN(CC2CCOCC2)CC3)cn1.O=C(O)C(F)(F)F`: the “Percent Effect” value was -7.416%. The value for `COCCOc1ccc(NC(=O)N2CCCC2c2ccsc2)cn1` (stereo not drawn) was -8.185%; that for `COCCNC(=O)Cn1c(-c2ccco2)cc2cccnc21` was 97.97%; that for `CN(C)c1ccc(C(=O)N2Cc3cnc(C(C)(C)C)nc3C2)cc1` was 19.06%. The value for `CC(NC(=O)NCCNc1cccc(F)c1C#N)c1nccs1` (stereo not drawn) was -8.965%; that for `Fc1cnc(N2CCC3(CC2)CC(OCc2cccnc2)CO3)nc1.O=C(O)C(F)(F)F.O=C(O)C(F)(F)F` (stereo not drawn) was -2.608%.
